INS-1E GSIS act: GLuc luminescence reporter in INS-1E cells, primary screen for activators of glucose-dependent secretion of insulin | INS-1E GLuc reporter insulin secretion, 2-3 h | activation, % at 16.6 µM | hit rate 0.61% among 370,000 | AID 743287;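 active = lowest replicate activation of at least 40%, so every replicate reaches that level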;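 note: 0% = median of neutral control wells and 100% = median of IBMX positive control wells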
dFosB activator: mouse delta FosB homodimer activation; purified delta FosB, TAMRA-CDK5 oligo fluorescence polarization; percent of positive-control signal above neutral wells; activation, % at 25 µM; hit rate 0.99% among 340,000; AID 493131;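 active = mean activation above about 17%, with every replicate also reaching it, limit read from the data, passing the limit was not always enough; inconclusive = only one of the two conditions met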
Target sequence (P13346 whole entry, looked up): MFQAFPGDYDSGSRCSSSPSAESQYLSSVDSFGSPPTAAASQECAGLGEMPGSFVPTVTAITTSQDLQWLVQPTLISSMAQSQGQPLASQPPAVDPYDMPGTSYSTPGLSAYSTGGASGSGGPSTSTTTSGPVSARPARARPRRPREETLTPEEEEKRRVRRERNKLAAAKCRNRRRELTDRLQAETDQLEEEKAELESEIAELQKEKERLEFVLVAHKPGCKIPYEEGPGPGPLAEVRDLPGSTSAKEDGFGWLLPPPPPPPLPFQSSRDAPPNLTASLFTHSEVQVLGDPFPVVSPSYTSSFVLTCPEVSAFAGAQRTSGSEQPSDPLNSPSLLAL
RAD52 inh: RAD52 (human) annealing inhibition | P43351 | recombinant RAD52 DNA annealing, FRET fluorescence | inhibition, % at 18.7 µM | hit rate 0.46% among 360,000;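 active = every replicate showing at least 50% inhibition; inconclusive = mean inhibition at least 50% but not in every replicate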
RAD54 inh: blocks human RAD54 Holliday junction branch migration; Q92698; FAM/BHQ fluorescence; inhibition, % at 10.4 µM; hit rate 0.14% among 360,000; AID 602329;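 active = mean normalized replicate activity at least 40 and at least half of replicates scoring 40 or more; inconclusive = only one of the two criteria met; inactive = mean below 40 and under half of replicates reaching 40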;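 note: 0% = median of neutral control wells and 100% = median of positive control wells; inhibitors cause a drop in the FAM fluorescence signal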
AF4-AF9 inh: inhibitors of human MLL-AF4/AF9 interaction; inhibition, % at 10 µM; AlphaScreen, biotin-AF4 peptide binding to FLAG-AF9; P42568; hit rate 0.47% among 350,000;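 active = every replicate reaching a set inhibition limit, whatever the replicate mean, cut at about 25% in these data; inconclusive = mean inhibition reaches that limit but some replicates miss it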;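 note: 0% = plate neutral control median and 100% = total signal loss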
DENV2 CPE rescue: protects cells from dengue virus 2 cytopathic effect | DENV2-infected cells, cytopathic effect rescue, plate reader | CPE inhibition, % at 9.99 µM | hit rate 1.7% among 350,000 | AID 651640; in the data active = CPE inhibition above about 20%, passing the limit was not always enough; inconclusive = no clear call, values can overlap the other calls; tested in BHK-21 cells;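 note: 0% = median of neutral control wells and 100% = median of positive control wells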
RAD52 DNA ctr: DNA binding artifact in RAD52 counter-screen; shares compounds with RAD52 inh; Salmon sperm DNA/acridine orange FP displacement; AC50, µM; hit rate 8% among 1,000; AID 652128;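 active = fitted half-maximal concentration for signal loss at or below twice the highest dose tested, in every separate run, actives reach about 64 µM in these data; inconclusive = runs disagree, or flat partial signal loss, or poor fit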
Numbers without * were called inactive; i = inactive; ? = inconclusive; · = not tested or not shown. Rows were chosen to be rich in hits. Some 3.1% of all compounds tested hit in one or more screens of this group.

SMILES | INS-1E GSIS act | dFosB activator | RAD52 inh | RAD54 inh | AF4-AF9 inh | DENV2 CPE rescue | RAD52 DNA ctr
CC1Cc2ccccc2N1S(=O)(=O)c1cnc[nH]1 (stereo not drawn) | · | -4 | · | -26 | · | · | ·
CCN(CC)CCn1c2ccccc2c2n[nH]c(=S)nc21 | -9 | 0 | 73* | 24 | 4 | -3 | i
COc1cc(/C=C/c2cc[n+](C)cc2)ccc1OCC(=O)Nc1ccc(Cl)c(Cl)c1 | -24 | -192 | 69* | -3 | ? | 2 | i
Cn1c(-c2csc(-c3cccc(C(F)(F)F)c3)n2)n[nH]c1=S | 7 | -5 | 96* | · | -4 | -6 | i
O=C(C[C@@H]1C[C@@H]2c3cc(NC(=O)Nc4ccc(F)cc4)ccc3O[C@@H]2[C@@H](CO)O1)NC1CCCC1 | 1 | · | -17 | -9 | 3 | 2 | ·
COc1ccc(/C(C)=N/NC(=O)c2ccc(CSc3cccc4cccnc34)cc2)cc1OC | 11 | -5 | · | 3 | · | · | ·
C[C@@H]1CN([C@H](C)CO)S(=O)(=O)c2ccc(-c3ccc(F)cc3)cc2O[C@H]1CN(C)C(=O)Nc1ccccc1F | -14 | · | -13 | -3 | -1 | -8 | ·
CCN1CCN(CCNC(=O)c2ccc(/C=C3/Sc4ccccc4N(Cc4ccccc4C)C3=O)cc2)CC1 | 27 | -204 | 55* | 1 | 21 | 3 | i
Cc1cc(C)c2c(=N)c3ccccc3n(CCCCCCCCn3c4ccccc4c(=N)c4c(C)cc(C)nc43)c2n1 | 42 | -231 | 67* | · | ? | -1 | 16µM*
COc1ccccc1S(=O)(=O)N[C@H]1CC[C@@H](CC(=O)NCc2cccc(F)c2)O[C@@H]1CO | 5 | · | 3 | 14 | 2 | ? | ·
O=C1Nc2cc(C(=O)NCCCN3CCCC3)ccc2S/C1=C\c1ccccc1 | -4 | 7 | 84* | 10 | 16 | 4 | i
CCN(CC)CCn1c(C)nc2ccccc21 | -5 | 0 | 1 | -11 | 7 | -3 | ·
Cc1noc(C)c1S(=O)(=O)Nc1ccc2c(c1)C(=O)N([C@@H](C)CO)C[C@@H](C)[C@@H](CN(C)S(=O)(=O)c1ccc(F)cc1)OCCCC[C@H](C)O2 | -9 | · | -43 | -1 | 0 | -8 | ·
C[C@H](O)C#Cc1ccc2c(c1)O[C@H](CN(C)Cc1ccccn1)[C@@H](C)CN([C@H](C)CO)S2(=O)=O | 18 | · | -2 | -6 | 1 | 1 | ·
CCOCCCn1c(C)nc2c[n+](CC(=O)c3ccc4ccccc4c3)cc(Br)c21 | 0 | · | 64* | 37 | 8 | -2 | i
C#CCOCCOCCOCCNc1nc(N2CCN(C(=O)[C@H](CCCCN)n3cc([C@@H](N)C(C)CC)nn3)CC2)nc(N2CCN(C(=O)[C@H](Cc3ccc(O)cc3)n3cc([C@@H](N)CC(C)C)nn3)CC2)n1 (stereo partly drawn) | 16 | -1 | 92* | 20 | 30* | -1 | i
COc1ccc(NC(=O)COC(=O)c2ccc3c(c2)OCCO3)cc1 | · | · | -1 | -5 | 0 | 2 | ·
Cc1ccc2sc(N(CCCN(C)C)C(=O)c3ccc(S(=O)(=O)N(C)Cc4ccccc4)cc3)nc2c1C | 35 | 16 | 60* | -5 | 4 | -3 | i
C[C@@H]1CCCCO[C@H](CN(C)CC2CCCCC2)[C@H](C)CN([C@@H](C)CO)C(=O)c2cc(NC(=O)Nc3ccccc3)ccc2O1 | -5 | · | -13 | 9 | 4 | 9 | ·
COc1ccccc1C1c2ccc3ccccc3c2Oc2ncn(CCN(C)C)c(=N)c21 (stereo not drawn) | 75 | -3 | 60* | 13 | 18 | -3 | i
COc1ccc(C(=O)Nc2ccc3c(c2)C(=O)N(C)C[C@H](OC)[C@@H](C)CN[C@H](C)CO3)cc1 | 31 | · | -14 | -2 | -1 | 5 | ·
NCCOc1ccccc1OCCN | -5 | 2 | 58* | 3 | 1 | 2 | i
COCC#Cc1cnc2c(c1)C(=O)N([C@@H](C)CO)C[C@H](C)[C@@H](CN(C)C(=O)C1CCCCC1)O2 | 16 | · | 1 | 6 | -1 | 0 | ·
CC(=O)N1CCN(c2ccc(N)cc2)CC1 | · | 2 | 58* | 7 | -4 | -9 | i
CC(C)C(=O)Nc1ccc2c(c1)C(=O)N(C)[C@@H]1CC[C@H](CC(=O)NCC3CC3)O[C@H]1CO2 | 6 | · | -7 | -2 | -3 | -9 | ·
SMILES | INS-1E GSIS act | dFosB activator | RAD52 inh | RAD54 inh | AF4-AF9 inh | DENV2 CPE rescue | RAD52 DNA ctr
COCC(=O)N1CC2(C1)CN(C(=O)CN1CCOCC1)[C@H](CO)c1c2c2ccc(OC)cc2n1C | 18 | · | · | · | -5 | 8 | ·
NC(=O)[C@@H]1CCCCNc2c(F)cc([N+](=O)[O-])cc2C(=O)N[C@@H](CCCN=C(N)N)C(=O)NCC(=O)N1 | 18 | 15 | 61* | 10 | 20 | · | i
CN1CCN(c2ccc(NC(=O)c3cc(S(N)(=O)=O)ccc3N3CCOCC3)cc2)CC1 | 8 | 1 | 72* | 19 | 10 | -10 | i
Cc1cc(N/N=C/c2ccc(O)cc2)c2cccc(C)c2n1 | 16 | 105* | 77* | 118* | ? | -26 | 52µM*
Cc1ccc(C2C(C(=O)c3ccco3)=C(O)C(=O)N2c2nnc(C)s2)cc1 (stereo not drawn) | · | -8 | · | -7 | · | · | ·
CC1(C(=O)Nc2cccc(C(F)(F)F)c2)Cc2c(-c3cccc(C(N)=O)c3)ccnc2O1 (stereo not drawn) | 7 | · | -5 | -4 | 1 | -2 | ·
C[C@H]1CN([C@@H](C)CO)C(=O)Cc2cc(N(C)C)ccc2O[C@H]1CN(C)Cc1ccccc1 | -1 | · | 5 | 8 | 2 | 2 | ·
CN1CCN(c2ccc(CNC(=O)c3ccc(-c4ccc(F)c(F)c4)c4ccoc34)cc2)CC1 | -4 | · | 54* | 3 | 9 | 6 | i
C[C@@H]1CCCCO[C@H](CN(C)S(=O)(=O)c2cccs2)[C@H](C)CN([C@@H](C)CO)C(=O)c2cc(NS(=O)(=O)c3cn(C)cn3)ccc2O1 | 11 | · | -16 | 3 | -3 | -5 | ·
C[C@@H](O)C#Cc1ccc([C@@H]2[C@@H](CO)N3CCCCN(S(=O)(=O)Cc4ccccc4)C[C@H]23)cc1 | 3 | · | 8 | 4 | 0 | -10 | ·
CCc1ccc(NC(=O)Cn2c(=O)n(CCCC(=O)NCc3ccco3)c(=O)c3ccccc32)cc1 | · | 6 | · | -1 | · | · | ·
c1ccc2c(NCCCN3CCOCC3)c3ccccc3nc2c1 | 1 | · | 93* | · | 0 | 1 | 33µM*
CN1CCN(c2ccc(CNC[C@H]3O[C@@H](n4cnc5c(=O)[nH]c(N)nc54)[C@H](O)[C@@H]3O)c(F)c2)CC1 | -2 | · | 82* | -5 | 0 | -11 | i
COc1cc2c(ccc3cc(OC)c(OC)c(O)c32)cc1O | · | -15 | 0 | 20 | 3 | -1 | ·
C[C@@H]1CN([C@H](C)CO)C(=O)c2cc(NS(=O)(=O)c3ccc(Cl)cc3)ccc2O[C@@H]1CN(C)C(=O)Nc1ccccc1 | 0 | · | -14 | -2 | -3 | 3 | ·
O=C(Cc1csc(Nc2nc(=S)[nH]c3ccccc23)n1)NCc1ccc(Cl)cc1 | · | -1 | -41 | 13 | 0 | 0 | ·
CCN(CC)CCN1C(=O)/C(=C\c2ccc(Cl)c([N+](=O)[O-])c2)SC1=Nc1ccc(OC)cc1 | -13 | ? | 80* | 7 | 19 | -1 | i
Cc1nc2ccc(NC(=O)c3ccccc3)cc2s1 | -14 | -16 | -222 | · | -1 | -2 | ·
